# Measurements taken from ChEMBL document CHEMBL3988442, “University of Dundee, Small-Polar-MMV Screening Library” (2021).
# For some assays here: Results with a measured potency or affinity are listed apart.
# Tests used:
# Parameters in all cases: scale not given: direction of the effect not stated beside the values
# [1] = biological target: Protein translocase subunit SecA (Escherichia coli (strain K12)) (UniProt P10408); assay: Assay to Identify E. coli SecA ATPase Inhibitors; format: functional; conditions: 30 µM
# Protein translocase subunit SecA (Escherichia coli (strain K12)), sequence (P10408 whole entry): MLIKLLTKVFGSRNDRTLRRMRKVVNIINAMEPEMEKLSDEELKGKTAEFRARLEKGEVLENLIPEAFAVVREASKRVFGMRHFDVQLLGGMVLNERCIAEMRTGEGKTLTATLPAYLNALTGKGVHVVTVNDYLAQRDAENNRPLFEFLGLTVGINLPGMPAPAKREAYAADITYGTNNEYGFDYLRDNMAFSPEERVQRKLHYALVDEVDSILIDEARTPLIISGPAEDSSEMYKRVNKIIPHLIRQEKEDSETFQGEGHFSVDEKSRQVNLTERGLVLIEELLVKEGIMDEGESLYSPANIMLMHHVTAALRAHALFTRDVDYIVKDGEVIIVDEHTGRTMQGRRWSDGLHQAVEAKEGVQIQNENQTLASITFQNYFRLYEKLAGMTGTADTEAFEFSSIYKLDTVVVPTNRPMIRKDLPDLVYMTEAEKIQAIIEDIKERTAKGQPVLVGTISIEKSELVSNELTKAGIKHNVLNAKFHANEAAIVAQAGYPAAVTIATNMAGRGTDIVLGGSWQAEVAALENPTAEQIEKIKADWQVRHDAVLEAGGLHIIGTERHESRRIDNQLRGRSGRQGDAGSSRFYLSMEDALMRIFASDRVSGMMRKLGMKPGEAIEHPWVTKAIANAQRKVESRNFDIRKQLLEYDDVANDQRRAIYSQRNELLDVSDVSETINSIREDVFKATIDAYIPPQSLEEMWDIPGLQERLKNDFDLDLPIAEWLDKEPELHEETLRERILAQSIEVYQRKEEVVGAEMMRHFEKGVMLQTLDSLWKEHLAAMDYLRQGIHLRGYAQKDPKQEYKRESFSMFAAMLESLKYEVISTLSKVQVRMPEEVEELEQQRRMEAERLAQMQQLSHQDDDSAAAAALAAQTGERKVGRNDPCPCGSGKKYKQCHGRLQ
# [2] = biological target: T1, Ubiquitin-activating enzyme e1, putative (Leishmania donovani (strain BPK282A1)) (UniProt E9BSI1); assay: Leishmania donovani Ubiquitin Activating Enzyme (LdE1); format: functional; conditions: 30 µM
# T1 sequence (whole entry): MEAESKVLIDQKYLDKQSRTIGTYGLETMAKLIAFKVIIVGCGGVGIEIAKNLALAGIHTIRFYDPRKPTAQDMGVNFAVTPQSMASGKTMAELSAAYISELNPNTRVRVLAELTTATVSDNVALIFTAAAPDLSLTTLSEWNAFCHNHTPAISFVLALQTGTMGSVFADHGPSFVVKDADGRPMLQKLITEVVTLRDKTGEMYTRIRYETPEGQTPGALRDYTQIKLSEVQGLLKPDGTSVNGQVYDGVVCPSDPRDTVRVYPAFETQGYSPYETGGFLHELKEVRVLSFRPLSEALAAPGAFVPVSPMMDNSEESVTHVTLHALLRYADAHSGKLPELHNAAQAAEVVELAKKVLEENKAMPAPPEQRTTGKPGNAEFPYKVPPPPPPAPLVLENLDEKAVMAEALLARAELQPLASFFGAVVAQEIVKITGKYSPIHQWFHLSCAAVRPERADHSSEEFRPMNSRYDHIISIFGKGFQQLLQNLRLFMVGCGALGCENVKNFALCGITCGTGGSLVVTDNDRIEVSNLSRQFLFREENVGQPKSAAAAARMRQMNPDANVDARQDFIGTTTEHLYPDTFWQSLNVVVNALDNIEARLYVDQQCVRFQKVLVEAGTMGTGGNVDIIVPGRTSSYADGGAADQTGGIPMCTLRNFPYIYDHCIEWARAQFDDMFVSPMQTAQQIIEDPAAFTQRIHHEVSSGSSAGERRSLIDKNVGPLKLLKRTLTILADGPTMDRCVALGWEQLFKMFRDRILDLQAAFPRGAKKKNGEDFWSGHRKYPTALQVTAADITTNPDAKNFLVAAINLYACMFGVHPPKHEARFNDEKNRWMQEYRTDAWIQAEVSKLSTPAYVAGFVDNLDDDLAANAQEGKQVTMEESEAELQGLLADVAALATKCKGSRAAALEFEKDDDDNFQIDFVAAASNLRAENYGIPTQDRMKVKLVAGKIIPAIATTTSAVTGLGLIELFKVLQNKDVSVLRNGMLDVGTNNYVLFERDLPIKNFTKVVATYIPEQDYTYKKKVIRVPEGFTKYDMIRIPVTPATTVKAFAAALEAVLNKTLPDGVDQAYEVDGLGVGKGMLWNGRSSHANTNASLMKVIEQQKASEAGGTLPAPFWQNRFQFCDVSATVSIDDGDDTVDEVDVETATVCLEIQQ
# [3] = biological target: AMP-activated protein kinase, AMPK (Homo sapiens) (UniProt P54646+O43741+P54619+Q9UGJ0+Q9Y478+Q13131+Q9UGI9); assay: AMP-dependent Kinase enzyme assay. An in vitro enzyme assay that detects ADP turnover that is directly proportional to AMPK activity. This uses naive AMPK that is activated during the assay with MK-8722; format: functional; conditions: 30 µM
# [4] = biological target: Sialic acid-binding Ig-like lectin 9 (Homo sapiens) (UniProt Q9Y336); assay: Hs-Siglec9 ALPHAscreen SOP 20170721; conditions: 10 µM
# Sialic acid-binding Ig-like lectin 9 (Homo sapiens), sequence (Q9Y336 whole entry): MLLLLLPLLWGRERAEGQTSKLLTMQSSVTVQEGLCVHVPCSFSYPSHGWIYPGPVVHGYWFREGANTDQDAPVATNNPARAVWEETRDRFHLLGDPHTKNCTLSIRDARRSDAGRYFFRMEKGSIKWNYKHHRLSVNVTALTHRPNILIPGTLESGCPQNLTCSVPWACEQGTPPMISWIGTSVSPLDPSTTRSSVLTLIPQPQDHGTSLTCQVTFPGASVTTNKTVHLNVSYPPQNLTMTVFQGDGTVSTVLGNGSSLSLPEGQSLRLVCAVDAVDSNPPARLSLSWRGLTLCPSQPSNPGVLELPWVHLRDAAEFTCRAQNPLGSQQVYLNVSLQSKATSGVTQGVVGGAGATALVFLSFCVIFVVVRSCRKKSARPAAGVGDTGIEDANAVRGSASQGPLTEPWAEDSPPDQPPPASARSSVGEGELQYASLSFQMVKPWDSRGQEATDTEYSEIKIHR
# Trypanosoma cruzi = assay: Trypanosoma cruzi phosphomannomutase and mannose-1-phosphate guanylyltransferase assay; format: functional; conditions: 10 µM
# [5] = biological target: T2, Arginase-2, mitochondrial (Homo sapiens) (UniProt P78540); assay: in vitro enzyme assay to detect the production of urea directly proportional to the activity of Arginase II; format: functional; conditions: 33.3 µM; further: in the data most compounds retested in dose-response had high values
# T2 sequence (whole entry): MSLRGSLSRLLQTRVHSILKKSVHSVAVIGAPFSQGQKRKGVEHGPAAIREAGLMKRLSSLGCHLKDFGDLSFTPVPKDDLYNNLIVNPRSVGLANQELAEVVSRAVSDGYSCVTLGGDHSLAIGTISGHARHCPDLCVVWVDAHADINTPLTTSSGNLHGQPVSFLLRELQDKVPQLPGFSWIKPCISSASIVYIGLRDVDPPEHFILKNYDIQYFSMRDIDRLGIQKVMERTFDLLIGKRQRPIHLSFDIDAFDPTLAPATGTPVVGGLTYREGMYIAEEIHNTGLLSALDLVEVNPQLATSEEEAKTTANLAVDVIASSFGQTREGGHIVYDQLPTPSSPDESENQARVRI
# [6] = biological target: T3, Proteasome subunit beta (Trypanosoma cruzi) (UniProt O96673); assay: Trypanosoma cruzi proteasome chymotrypsin-like activity (TcProtChymo) assay.; further: in the data most compounds retested in dose-response had high values; format: functional; conditions: 9.37 µM
# T3 sequence (whole entry): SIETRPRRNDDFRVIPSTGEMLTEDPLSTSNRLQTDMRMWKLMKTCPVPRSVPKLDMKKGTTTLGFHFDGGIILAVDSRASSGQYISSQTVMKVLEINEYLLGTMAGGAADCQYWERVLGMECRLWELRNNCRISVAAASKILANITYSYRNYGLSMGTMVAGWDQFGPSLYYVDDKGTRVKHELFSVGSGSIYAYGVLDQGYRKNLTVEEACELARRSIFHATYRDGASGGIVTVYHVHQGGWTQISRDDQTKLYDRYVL
# Homo sapiens = species: Homo sapiens; assay: To identify inhibition of the IFN signalling (Jak-Stat) pathway via expression of an eGFP reporter gene under the control of an IFN-stimulated response element (ISRE) containing MxA promoter.; format: functional; conditions: 30 µM
# [7] = biological target: T4, Tyrosyl-tRNA synthetase, putative (Trypanosoma cruzi (strain CL Brener)) (UniProt Q4DSP6); assay: Trypanosoma cruzi tyrosyl tRNA synthetase (TcYRS) _High Tyrosine SOP; format: functional; conditions: 30 µM; further: in the data most compounds retested in dose-response had high values
# T4 sequence (whole entry): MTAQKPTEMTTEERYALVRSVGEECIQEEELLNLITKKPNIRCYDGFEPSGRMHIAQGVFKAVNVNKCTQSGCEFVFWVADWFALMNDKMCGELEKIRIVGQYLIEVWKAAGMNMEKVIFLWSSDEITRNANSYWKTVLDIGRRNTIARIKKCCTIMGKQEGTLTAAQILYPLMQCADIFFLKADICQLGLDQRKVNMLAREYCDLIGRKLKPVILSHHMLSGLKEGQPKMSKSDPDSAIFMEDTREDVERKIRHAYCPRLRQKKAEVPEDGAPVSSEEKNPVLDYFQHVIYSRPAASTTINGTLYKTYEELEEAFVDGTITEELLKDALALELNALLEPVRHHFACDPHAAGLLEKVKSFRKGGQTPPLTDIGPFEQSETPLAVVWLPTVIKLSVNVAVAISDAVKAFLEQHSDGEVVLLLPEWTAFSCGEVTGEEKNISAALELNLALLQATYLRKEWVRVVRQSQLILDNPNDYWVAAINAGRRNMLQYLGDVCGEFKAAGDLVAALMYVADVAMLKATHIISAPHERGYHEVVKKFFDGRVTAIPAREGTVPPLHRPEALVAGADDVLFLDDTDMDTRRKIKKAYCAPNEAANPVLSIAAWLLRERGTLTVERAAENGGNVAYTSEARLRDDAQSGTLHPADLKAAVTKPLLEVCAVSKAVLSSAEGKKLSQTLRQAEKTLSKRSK
# [8] = biological target: T4, Tyrosyl-tRNA synthetase, putative (Trypanosoma cruzi (strain CL Brener)); assay: Trypanosoma cruzi tyrosyl tRNA synthetase (TcYRS) SOP; format: functional; conditions: 30 µM
# [9] = biological target: Chromo domain-containing protein 1 (Saccharomyces cerevisiae (strain ATCC 204508 / S288c) (Baker's yeast)) (UniProt P32657); assay: ScCHD-1 Enzyme Inhibition Assay; format: functional; conditions: 30 µM; further: in the data most compounds retested in dose-response had high values
# Chromo domain-containing protein 1 (Saccharomyces cerevisiae (strain ATCC 204508 / S288c) (Baker's yeast)), sequence (P32657 whole entry, the tested form may be a part): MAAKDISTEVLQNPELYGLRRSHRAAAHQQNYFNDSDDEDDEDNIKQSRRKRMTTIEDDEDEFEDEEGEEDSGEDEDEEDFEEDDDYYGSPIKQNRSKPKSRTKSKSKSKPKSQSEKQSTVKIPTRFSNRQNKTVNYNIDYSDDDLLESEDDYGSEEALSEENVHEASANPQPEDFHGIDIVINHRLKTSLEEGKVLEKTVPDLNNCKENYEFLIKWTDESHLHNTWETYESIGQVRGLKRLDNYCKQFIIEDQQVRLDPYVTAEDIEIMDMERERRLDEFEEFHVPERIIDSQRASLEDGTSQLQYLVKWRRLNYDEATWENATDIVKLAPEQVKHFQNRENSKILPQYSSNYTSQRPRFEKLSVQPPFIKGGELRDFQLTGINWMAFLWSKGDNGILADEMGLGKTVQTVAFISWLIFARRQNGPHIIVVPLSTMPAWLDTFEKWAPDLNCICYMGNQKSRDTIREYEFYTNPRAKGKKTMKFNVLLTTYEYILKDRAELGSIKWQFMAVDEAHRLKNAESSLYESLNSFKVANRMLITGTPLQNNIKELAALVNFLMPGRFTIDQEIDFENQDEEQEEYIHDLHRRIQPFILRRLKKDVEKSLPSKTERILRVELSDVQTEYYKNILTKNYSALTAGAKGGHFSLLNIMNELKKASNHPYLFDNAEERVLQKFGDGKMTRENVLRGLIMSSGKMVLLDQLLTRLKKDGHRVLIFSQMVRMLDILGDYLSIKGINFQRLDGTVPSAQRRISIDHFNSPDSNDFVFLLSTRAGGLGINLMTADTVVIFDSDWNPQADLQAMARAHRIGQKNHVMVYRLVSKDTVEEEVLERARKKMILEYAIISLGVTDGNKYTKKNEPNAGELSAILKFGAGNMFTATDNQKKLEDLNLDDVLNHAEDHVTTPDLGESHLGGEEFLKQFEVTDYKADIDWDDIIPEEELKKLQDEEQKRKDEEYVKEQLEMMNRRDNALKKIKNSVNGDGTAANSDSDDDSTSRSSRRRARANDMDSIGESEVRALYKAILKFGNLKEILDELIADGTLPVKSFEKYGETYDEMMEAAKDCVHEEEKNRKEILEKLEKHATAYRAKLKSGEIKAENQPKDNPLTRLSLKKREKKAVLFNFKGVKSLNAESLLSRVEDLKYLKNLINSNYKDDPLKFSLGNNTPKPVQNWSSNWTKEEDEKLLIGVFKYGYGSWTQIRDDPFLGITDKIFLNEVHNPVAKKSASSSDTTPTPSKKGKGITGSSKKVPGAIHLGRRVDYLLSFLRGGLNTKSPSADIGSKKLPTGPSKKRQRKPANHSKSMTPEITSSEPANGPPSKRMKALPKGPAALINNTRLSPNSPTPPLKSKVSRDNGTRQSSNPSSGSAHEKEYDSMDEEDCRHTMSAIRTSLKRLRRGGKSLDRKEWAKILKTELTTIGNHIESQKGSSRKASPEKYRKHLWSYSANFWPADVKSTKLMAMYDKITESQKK
Compound,Percent Effect [1] [%],Percent Effect [2] [%],Percent Effect [3] [%],Percent Effect [4] [%],Percent Effect (Trypanosoma cruzi) [%],Percent Effect [5] [%],Percent Effect [6] [%],Percent Effect (Homo sapiens) [%],Percent Effect [7] [%],Percent Effect [8] [%],Percent Effect [9] [%]
Cc1nn(C)c(C)c1C(C)NC(=O)Nc1cccnc1N1CCCC1 (configuration not stated),-1.26,2.7,-19.3,6.12,-3.3,0,0.18,15,-0.493,3.7,-0.951
Cc1nc(C)n(CC2CN(Cc3cccc4c3OCCO4)CCO2)n1 (configuration not stated),-6.14,18.4,-1.72,0.869,3.46,1.08,1.78,2.86,11.3,28.4,-8.32
CS(=O)(=O)N1CC[C@H]2C[C@@H](C(=O)N3CCOCC3)O[C@@H]2C1,-3.64,-8,8.84,4.61,-1.54,-53.2,2.73,-12.5,-2.08,-7.5,1.18
O=S(=O)(Nc1cnn(C2CCOCC2)c1)c1ccc(F)c(F)c1,-2.82,-2.6,-3.09,9.32,-5.03,-8.39,8.01,-0.875,-1.06,3.85,-2.49
Cc1cnn(CC2CCCN2C(=O)c2cccc(CC#N)c2)c1 (configuration not stated),-3.75,2.53,0.139,-0.305,8.03,0,-0.0819,-5.56,0.493,1.27,-2.19
CN(Cc1ccc(F)cc1)C(=O)CN1CCCC(Cn2cncn2)C1 (configuration not stated),-2.63,2.53,1.84,7.47,3.49,1.52,-6.8,-5.05,7.39,3.8,-2.65
CCc1ccc(C(=O)N2CCCC(n3cncn3)C2)o1 (configuration not stated),-10.1,-4.17,-1.09,-2.11,-2.82,-2.21,7.37,4.2,3.16,-2.56,3.19
Cc1nn(CC(=O)N2CCN(c3ccccc3F)CC2)c(C)c1Cl,0.317,15.6,4.64,2.9,1.87,-24.8,25.5,9.79,4.3,23.5,1.69
Cc1cnccc1CN1C[C@@H](O)[C@H](Oc2ccccc2)C1,4.34,-4.05,6.12,0.247,0.593,3.02,3.28,11.6,2.15,-1.3,-12.9
CCn1nnc2c1C(COC)CN(Cc1ccsc1)C2 (configuration not stated),-6.4,5.41,1.42,-2.12,-5.77,-2.73,10.2,-14.5,2.15,3.7,-3.53
COc1cc(CNCc2c(C)nn(C)c2N(C)C)ccc1C,-4.67,-5.41,-13.7,2.96,1.98,-6.41,3.06,-2.21,5.42,1.24,0.104
Cn1cccc1C(=O)N1CCCC2(CCN(CCN3CCCC3)C2=O)C1 (configuration not stated),-6.99,2.6,0.774,9.32,-1.48,-4.14,7.65,11.9,-2.15,-1.24,0.981
CCc1cnc2c(c1NCc1ccncc1)c(=O)n(C)c(=O)n2C,0.985,8.22,-0.992,-0.488,-4.5,5,13.1,14.7,6.45,10,-4.37
Cc1ccc2cnn(CCC(=O)NCc3c(C)nn(C)c3C)c2c1,-6.31,2.6,0.586,1.87,0.492,-1.38,8.98,7.06,3.23,6.17,-1.97
COc1cccc(S(=O)(=O)CCN2CCCCC2)c1,-3.72,8,-7.74,6.82,-5.94,1.56,22,20,2.73,8.64,-9.16
O=S(=O)(CCNCc1ccc2c(c1)CCO2)N1CCOCC1,-6.32,-2.7,-3.09,10.1,-3.67,-3.33,11.7,-0.791,-0.529,-4.88,-4.8
Cc1nn(CCn2ccnc2-c2cc3n(n2)CCCNC3)c(C)c1Cl,-4.62,21.3,-6.15,20.4,5.75,6.25,16.9,21.8,7.1,23.5,-7.41
COc1cc(C(=O)Nc2c(C)noc2C)ccc1C,-3.57,17.7,2.44,6.13,3.87,-4.56,1.88,18.6,4.43,16.5,-5.84
CC(O)CN1CCN(C(=O)c2cn(-c3ccccc3Cl)nn2)CC1 (configuration not stated),-1.74,10.8,-3.04,16.5,2.44,5.71,4.21,-2.08,3.23,13.6,-4.02
Cc1cccc(OCCC(=O)N2CCCN(C(N)=O)CC2)c1C,-5.63,-63.3,-5.53,-0.36,-9.54,3.8,3.85,27.5,-3.45,-8.86,-6.9
O=C(Cc1ccccc1)N1CCC2(CC(=O)N(c3cccc(F)c3)C2)C1 (configuration not stated),-5.5,2.7,-5.09,-3.6,-1.86,1.74,6.09,-6.6,3.23,3.7,2.85
c1cnn(CC2CN(Cc3nc(-c4ccsc4)no3)CCO2)c1 (configuration not stated),-2.55,10.5,-2.23,16.5,-1.13,0.766,-2.34,6.35,1.47,9.76,0.902
